Assay [1] in a line: qHTS assay to identify small molecule agonists of the hypoxia (HIF-1) signaling pathway - cell viability counter screen (AID 1224844; calls by dose curve; note: nearly all actives have a fitted effect of over 50% in size). In short, it runs like this: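 Luminescent ATP content (CellTiter-Glo, 30 min, room temperature) served as the viability measure in HRE-bla ME-180 cells exposed to compounds for 17 hrs in low-serum medium (0.5% dialyzed FBS).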
On the technique in general: Quantitative high-throughput screening tests each substance at several concentrations.

Assay [2] is described as follows: qHTS assay to identify small molecule agonists of H2AX (AID 1224845; active = well fitted activation curve with a large enough effect in the signal ratio in the repeat runs, not every such curve was filed as active; the % refers to the signal ratio). In outline: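 Wild-type CHO-K1 cells, plated overnight, exposed 3hr at 37C to 15 concentrations (0.76% DMSO final). Lysed, then HTRF anti-pH2AX (S139) cryptate and anti-H2AX-d2 antibodies, 24 hr room temperature; 665/620 nm emission read.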
Assay [3] in a line: qHTS assay to identify small molecule agonists of the hypoxia (HIF-1) signaling pathway (AID 1224846; active = well fitted activation curve with a large enough effect in the signal ratio in the repeat runs, not every such curve was filed as active; the % refers to the signal ratio). In outline: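 Measured by blue/green FRET after loading CCF4-AM: beta-lactamase expressed from a hypoxia response element in ME-180 cells. Test agents were delivered in DMSO and left 17 hrs; cells had been plated 5 hrs earlier in low-serum (0.5% dialyzed FBS) medium.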
The nature of assay [4]: qHTS assay to identify small molecule agonists of H2AX - cell viability counter screen (AID 1224847; calls by dose curve; note: top concentration of the series differs between compounds; nearly all actives have a fitted effect of over 30% in size). In short, it runs like this:
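For this counter screen, overnight-attached CHO-K1 cells received test compounds (15 concentrations, 0.76% DMSO final); 3 hr later at 37C, CellTiter-Glo reagent was added and luminescence recorded after 30 min at room temperature.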

Assay [5] in a line: qHTS RealTime-Glo MT Cell Viability Assay in HepG2 cells - 24 hour (AID 1224867). Note: nearly all actives have a fitted effect of over 50% in size. In outline: (§1)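 Tox21 10K library screened in qHTS format on HepG2 cells carrying RealTime-Glo reagents. Compounds were added after a 5 h preincubation, and the luminescent signal from continuous culture was measured repeatedly during 40 h treatment.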
Assay [6] in a line: qHTS RealTime-Glo MT Cell Viability Assay in HEK293 cells - 32 hour (AID 1224868). Note: top concentration of the series differs between compounds; nearly all actives have a fitted effect of over 50% in size. In outline: (§2)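 Luminescence generated by NanoLuc from substrate produced by living HEK293 cells served as the viability signal. Each value reflects the reading at its stated time point during continuous 40 h compound exposure at 37 C.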
Assay [7] is described as follows: A CellTox Green Cytotoxicity Assay to monitor cytotoxicity in HEK293 cells - 0 hour (AID 1224869). Note: nearly all actives have a fitted effect of over 50% in size. In outline:
(§3)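 Each value comes from one timepoint of a single continuous run in which HEK293 cells with CellTox Green were exposed to compound for up to 40 h at 37 C, dye fluorescence rising with cell death.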

A short description of assay [8]: qHTS RealTime-Glo MT Cell Viability Assay in HepG2 cells - 40 hour (AID 1224870). Note: nearly all actives have a fitted effect of over 50% in size. In short, it runs like this: (§4)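 HepG2 cells (600/well) mixed with RealTime-Glo MT reagent, settled 5 h at 37 C/5% CO2 before compound addition. Nonlytic NanoLuc luminescence from viable-cell prosubstrate reduction read repeatedly during 40 h treatment at 37 C.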
Assay [9] in a line: A CellTox Green Cytotoxicity Assay to monitor cytotoxicity in HEK293 cells - 40 hour (AID 1224871). Note: nearly all actives have a fitted effect of over 45% in size. Note: potency is the fitted concentration of half-maximal effect. In short, it runs like this: as §3
The nature of assay [10]: qHTS RealTime-Glo MT Cell Viability Assay in HEK293 cells - 16 hour (AID 1224872). In short, it runs like this:
as §2

Assay [11] in a line: qHTS RealTime-Glo MT Cell Viability Assay in HepG2 cells - 8 hour (AID 1224873). Note: nearly all actives have a fitted effect of over 55% in size. In short, it runs like this:
as §4

Assay [12] can be described thus: qHTS RealTime-Glo MT Cell Viability Assay in HEK293 cells - 40 hour (AID 1224874). Note: nearly all actives have a fitted effect of over 50% in size. As to conditions: RealTime-Glo luminescence; max response: stronger effect = lower value. In outline: (§5)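 qHTS format; HEK293 cells with NanoLuc/prosubstrate reagent, 37 C/5% CO2 for 5 h pre-dosing; compounds 23 nL in DMSO; luminescence at each time point reflects viable cells.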
Assay [13] in a line: A CellTox Green Cytotoxicity Assay to monitor cytotoxicity in HEK293 cells - 24 hour (AID 1224875). Note: nearly all actives have a fitted effect of over 45% in size. In outline:
as §3

Assay [14] in a line: A CellTox Green Cytotoxicity Assay to monitor cytotoxicity in HepG2 cells - 16 hour (AID 1224876). Note: nearly all actives have a fitted effect of over 45% in size. In outline: (§6)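 Continuous culture of HepG2 cells with a membrane-impermeant DNA dye; rising fluorescence marks dead cells. Compound exposure lasted up to 40 h at 37 C, with reads every 8 h from 0 h.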
Assay [15] in a line: qHTS RealTime-Glo MT Cell Viability Assay in HepG2 cells - 32 hour (AID 1224877). Note: nearly all actives have a fitted effect of over 55% in size. In short, it runs like this:
as §1

Assay [16] in a line: A CellTox Green Cytotoxicity Assay to monitor cytotoxicity in HepG2 cells - 40 hour (AID 1224879). Note: nearly all actives have a fitted effect of over 40% in size. Note: potency is the fitted concentration of half-maximal effect. In outline:
as §6

Assay [17] can be described thus: qHTS RealTime-Glo MT Cell Viability Assay in HEK293 cells - 0 hour (AID 1224880). Note: top concentration of the series differs between compounds; nearly all actives have a fitted effect of over 45% in size. In outline:
as §5

Assay [18] in a line: A CellTox Green Cytotoxicity Assay to monitor cytotoxicity in HepG2 cells - 24 hour (AID 1224878). Note: nearly all actives have a fitted effect of over 45% in size. In outline:
as §6

Assay [19] can be described thus: qHTS assay to identify small molecule antagonists of the estrogen related receptor (ERR) signaling pathway from Tox21 library (AID 1224848). Note: nearly all actives have a fitted effect of over 50% in size. Note: potency is the fitted concentration of half-maximal effect. In outline:
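Luminescent reporter read-out (ONE-Glo) from NTP's ERR cell line after 18 h treatment at 37 C with DMSO-dissolved Tox21 compounds; cells pre-plated 6 h beforehand at 2,000 per well.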

The nature of assay [20]: qHTS assay to identify small molecule agonists of the estrogen related receptor (ERR) signaling pathway from Tox21 library (AID 1224849; calls by dose curve; note: nearly all actives have a fitted effect of over 15% in size). The following applies: ERR reporter cell line, ONE-Glo luciferase, 18 h. In outline:
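We plated ERR reporter cells, waited 6 h, added compounds in DMSO by pin tool and incubated them 18 h at 37 C. ONE-Glo was then added and luminescence read after 30 min.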

Molecules are shown by their SMILES. “And” between values parts separate entries of the source, which are not always exact repeats. Equal values may be shown once. Records with an inconclusive call do not appear. Where a structure was tested more than once in an assay, its records may differ in their call. The source made the active and inactive calls. Unless noted, calls come from the whole dose curve; as a rule, active = well fitted curve in the direction sought with a large enough effect in the repeat runs; inconclusive = weak or mixed curves; inactive = no such curve, though single readings can be large; an effect the other way counts as inactive or inconclusive.
% is set by controls: 0 for no effect and ±100 for the full control effect.

As for `O=C1O[C@H]([C@H](O)CO)C(O)=C1O`, the Potency entry in [1], in assay [2], in assay [4], in assay [5], in assay [6] and in assay [7] was “inactive” each time. In addition, the Potency entry in [8], in [9], in [10], in assay [11], in assay [13] and in [14] was “inactive” in each case. Also, the Potency result in assay [15], in assay [16] and in assay [17] was “inactive” each time. Further, the call in assay [3] was inactive. Further, the max response in assay [12] is 0.913% (inactive) and 0.152% (inactive).
As to `Nc1cccc(N)n1`, the Potency result in assay [1], in assay [4], in assay [5], in [6], in assay [7] and in assay [8] was “inactive” each time. Besides, the Potency entry in [9], in [10], in assay [11], in assay [13], in [14] and in assay [15] was “inactive” each time. The Potency entry in assay [18], in [16] and in assay [17] was “inactive” each time. Also, in assay [3], the outcome was inactive. For the same compound, in assay [12], the max response is 0.328% (inactive) and -0.427% (inactive).
In the case of `CCCCCNCCCCC`, the Potency result in [1], in [2], in assay [4], in assay [5], in assay [6] and in assay [7] was “inactive” in each case. Besides, the Potency entry in assay [8], in assay [9], in assay [10], in assay [11], in assay [13] and in [14] was “inactive” each time. In addition, the Potency entry in assay [15], in [16] and in assay [17] was “inactive” each time. Moreover, the call in assay [3] was inactive. Besides, the max response in assay [12] was 4.14% (inactive) and 0.383% (inactive).
With `Clc1cccc(Cl)c1NC1=NCCN1`, the Potency result in assay [1], in [2], in [4], in assay [5], in assay [6] and in assay [7] was “inactive” each time. The Potency entry in assay [8], in assay [9], in assay [10], in assay [11], in assay [13] and in assay [14] was “inactive” each time. In addition, the Potency entry in assay [15], in assay [18], in [16] and in assay [17] was “inactive” in each case. In addition, the max response in assay [12] was 1.29% (inactive) and 0.883% (inactive).
With `COC(=O)/C=C\C(=O)OC`, the Potency result in assay [2], in assay [4], in assay [19], in assay [5], in assay [6] and in assay [7] was “inactive” in each case. Also, the Potency entry in assay [8], in assay [9], in [10], in [11], in assay [13] and in assay [14] was “inactive” in each case. Besides, the Potency result in assay [15], in assay [16] and in assay [17] was “inactive” throughout. Besides, the call in assay [3] was inactive. The activity change, positive = activation in assay [20] (at 42.5 µM (top of the series)) is 7.01% (inactive); in assay [20] (at 92.4 µM (top of the series)) it was 2.62% (inactive). Moreover, the max response in assay [12] was 12.2% (inactive) and 10.6% (inactive).
Consider `CN1CCCC1=O`, for which the Potency result in assay [2], in assay [4], in assay [5], in [6], in [7] and in [8] was “inactive” each time. Moreover, the Potency result in [9], in assay [10], in assay [11], in assay [13], in assay [14] and in assay [15] was “inactive” in each case. The Potency entry in assay [18], in assay [16] and in assay [17] was “inactive” in each case. Further, the compound was classed as inactive in assay [3]. Also, the max response in [12] was 8.67% (inactive) and -2.64% (inactive).
Take `CC(=O)OCc1ccc2c(c1)OCO2`: the Potency entry in assay [2], in assay [4], in [19], in assay [5], in assay [6] and in [7] was “inactive” in each case. Further, the Potency entry in assay [8], in [9], in [10], in [11], in [13] and in assay [14] was “inactive” each time. The Potency entry in [15], in [18], in [16] and in assay [17] was “inactive” throughout. Further, in assay [3], the outcome was inactive. Further, in [20] (at 92.4 µM (top of the series)), the activity change, positive = activation was -6.11% (inactive) and 0.823% (inactive). For the same compound, the max response in assay [12] is 2.92% (inactive) and 8.23% (inactive).
As to `CC(=O)OC(C)(C)C1CC=C(C)CC1` (configuration not stated), the Potency entry in assay [2], in [4], in [19], in assay [5], in assay [6] and in assay [7] was “inactive” throughout. In addition, the Potency result in assay [8], in [9], in [10], in [11], in assay [13] and in assay [14] was “inactive” throughout. Besides, the Potency result in assay [15], in [18], in [16] and in assay [17] was “inactive” throughout. In assay [3], the compound was called inactive. Besides, the activity change, positive = activation in [20] (at 92.4 µM (top of the series)) is 5.97% (inactive) and -1.38% (inactive). Moreover, the max response in assay [12] was 3.8% (inactive) and -15.5% (inactive).
On to `CC1=CC(=O)CC(C)(C)C1`, for which the Potency entry in [2], in assay [4], in assay [5], in assay [6], in assay [7] and in [8] was “inactive” throughout. Also, the Potency result in assay [10], in assay [11], in assay [13], in assay [14], in [15] and in [18] was “inactive” throughout. Besides, in [17], the Potency entry was “inactive”. For the same compound, the call in [3] was inactive. The Potency was 14.1 µM (active) and inactive in assay [19]; 25.3 µM (active) and inactive in assay [9]; 25.3 µM (active) and inactive in assay [16]. For the same compound, in assay [20] (at 92.4 µM (top of the series)), the activity change, positive = activation was -82.9% (inactive) and 7.49% (inactive). Besides, the max response in assay [12] is 9.76% (inactive).
For the compound `Cc1ncc(CO)c(CO)c1O`, the Potency entry in assay [2], in assay [4], in assay [5], in assay [6], in assay [7] and in assay [8] was “inactive” throughout. Moreover, the Potency entry in assay [9], in [10], in assay [11], in assay [13], in [14] and in assay [15] was “inactive” each time. In addition, the Potency result in [16] and in assay [17] was “inactive” each time. The max response in assay [12] was 6.27% (inactive) and -1.31% (inactive) and 5.41% (inactive).
As to `CCc1cccc(CC)c1N`, the Potency entry in [2], in [4], in assay [5], in [6], in assay [7] and in [8] was “inactive” in each case. In addition, the Potency entry in assay [9], in assay [10], in [11], in [13], in assay [14] and in assay [15] was “inactive” in each case. Besides, the Potency entry in assay [16] and in [17] was “inactive” throughout. For the same compound, the compound was classed as inactive in [3]. Also, in [12], the max response is 1.74% (inactive) and 8.01% (inactive).

Source of the values: PubChem BioAssay (Tox21).
